Source: PubChem
Shown are actives, neighbours in structure and some others; about 1.4% of the full set was active somewhere.
EPAC2 ag: qHTS for Agonist of cAMP-regulated guanine nucleotide exchange factor 4 (EPAC2): primary screen; Rap guanine nucleotide exchange factor 4 (Homo sapiens), Q8WZA2; EPAC2 activation, biochemical qHTS; response scale: 100% = 6.5 mM cAMP response; Potency, µM (highest dose often 154 µM), for inactives: at the top dose activation, most hits filed as activators; actives 0.079% (n = 360,000); note: nearly all actives have a fitted effect of over 50% in size
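qHTS, titration series. 100 nM EPAC2 / 250 nM Rap1B-BODIPY-GDP / 50 uM GDP; RT; ex 480/em 540 nm, 5-min reads to 30 min. Norm. to 6.5 mM cAMP = activation.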
EPAC1 ag: qHTS for Agonist of cAMP-regulated guanine nucleotide exchange factor 3 (EPAC1): primary screen; Rap guanine nucleotide exchange factor 3 (Homo sapiens), O95398; EPAC1 agonist qHTS, biochemical assay; response scale: 100% = response to 6.5 mM cAMP; Potency, µM (top dose mostly 154 µM), inactives show at the highest dose activation, actives largely listed as activators; actives 0.073% (n = 360,000); AID 720707, 2013; note: nearly all actives have a fitted effect of over 60% in size
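Nucleotide exchange assay: 100 nM EPAC1 with 250 nM Rap1B loaded with BODIPY-GDP and 50 uM GDP, room temperature. Fluorescence (480/540 nm) read every 5 min for 30 min; signal change normalized to 6.5 mM cAMP as full agonist.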
BRCA1 expr act: qHTS Assay to Identify Small Molecule Activators of BRCA1 Expression. Potency, µM (doses to about 46.1 µM), inactives show at the top dose activation, usual class: activators. MCF7-BRCA1-FFLuc reporter, luminescence, 48 h; response scale: scaled: vehicle 0%, 10 µM genistein 100%. actives 1.1% (n = 380,000); note: nearly all actives have a fitted effect of over 80% in size
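First, MCF7-BRCA1-FFLuc cells (2000/well) attach for 2 h; next, compounds are pin-added and incubated 48 h at 37 °C; finally, luciferase reagent is added and luminescence read after 15 min.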
EPAC1 antagonist: qHTS for Antagonist of cAMP-regulated guanine nucleotide exchange factor 3 (EPAC1): primary screen; Potency, µM (top dose mostly 115 µM), for inactives: at the top dose activity change, negative = inhibition, hits mostly inhibitors; AID 720709, 2013; Rap guanine nucleotide exchange factor 3 (Homo sapiens), O95398; actives 0.14% (n = 360,000); EPAC1 GEF assay, Rap1b-BODIPY-GDP exchange fluorescence;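 note: plate controls were vehicle for no effect and positive control for full effect; nearly all actives have a fitted effect of over 50% in size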
USP1-UAF1 inh: Inhibitors of USP1/UAF1: Primary Screen | Ubiquitin carboxyl-terminal hydrolase 1 (Homo sapiens), O94782 | recombinant USP1/UAF1, Ub-Rhodamine cleavage fluorescence | Potency, µM (highest dose often 57.1 µM), inactives show top-dose activity change, negative = inhibition, actives largely listed as inhibitors | actives 0.23% (n = 390,000); note: % is set by controls: 0 for no effect and ±100 for the full control effect; nearly all actives have a fitted effect of over 60% in size
Target sequence (O94782 whole entry, looked up): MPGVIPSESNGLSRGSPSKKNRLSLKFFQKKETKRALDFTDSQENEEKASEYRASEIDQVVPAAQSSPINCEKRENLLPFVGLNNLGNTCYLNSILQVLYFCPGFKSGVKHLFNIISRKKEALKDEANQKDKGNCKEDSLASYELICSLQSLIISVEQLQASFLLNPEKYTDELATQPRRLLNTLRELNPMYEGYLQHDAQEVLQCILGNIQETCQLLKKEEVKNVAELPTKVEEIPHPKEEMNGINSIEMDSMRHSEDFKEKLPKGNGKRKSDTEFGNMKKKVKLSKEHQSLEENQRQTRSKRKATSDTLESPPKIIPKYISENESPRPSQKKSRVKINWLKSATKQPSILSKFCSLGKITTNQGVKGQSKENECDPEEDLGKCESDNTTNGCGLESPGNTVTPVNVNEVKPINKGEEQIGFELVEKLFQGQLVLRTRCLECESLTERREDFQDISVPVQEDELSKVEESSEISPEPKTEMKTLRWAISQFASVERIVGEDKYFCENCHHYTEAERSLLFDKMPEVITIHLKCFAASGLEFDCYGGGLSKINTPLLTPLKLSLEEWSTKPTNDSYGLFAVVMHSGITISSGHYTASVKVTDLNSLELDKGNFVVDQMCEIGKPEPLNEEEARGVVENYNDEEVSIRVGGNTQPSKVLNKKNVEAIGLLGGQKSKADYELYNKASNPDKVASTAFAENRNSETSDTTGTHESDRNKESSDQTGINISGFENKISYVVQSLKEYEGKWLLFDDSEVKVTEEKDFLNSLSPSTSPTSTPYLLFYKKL
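USP1/UAF1 complex at 1 nM was preincubated with compound for 15 min at room temperature, then Ub-Rho substrate (150nM final) was added. Fluorescence (480/540 nm) was read kinetically, 6 reads every 60 seconds.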
EPAC2 antag: qHTS for Antagonist of cAMP-regulated guanine nucleotide exchange factor 2 (EPAC2): primary screen; Rap guanine nucleotide exchange factor 4 (Homo sapiens), Q8WZA2; EPAC2 GEF exchange of Rap1B-BODIPY-GDP, fluorescence; Potency, µM (highest dose often 114 µM), for inactives: at the highest dose activity, negative = inhibition, actives largely listed as inhibitors; actives 0.18% (n = 360,000); note: % is set by controls: 0 for no effect and ±100 for the full control effect; nearly all actives have a fitted effect of over 45% in size
Active calls of the source: *; u = inconclusive; x = not tested or not shown; ! = a repeat was not active. Calls come from the whole dose curve; as a rule, active = well fitted curve in the direction sought with a large enough effect; inconclusive = small, poorly fitted or top-dose-only effect, or another doubt; inactive = no such curve, though single readings can be large; an effect the other way counts as inactive or inconclusive. Potency is the fitted concentration of half-maximal effect.

SMILES	EPAC2 ag	EPAC1 ag	BRCA1 expr act	EPAC1 antagonist	USP1-UAF1 inh	EPAC2 antag
COc1ccc(CN(CC(=O)NCc2ccc(F)cc2)C(=O)CCC(=O)Nc2cc(C)ccn2)cc1	0%	-15%	-23%	-16%	-4%	6%
N#CCCN(C(=O)CSc1ccc2c(c1)OCCO2)c1ccccc1	-4%	0%	3%	-14%	-14%	-3%
O=[N+]([O-])c1ccc(CSc2nc3ccccc3[nH]2)cc1	1%	5%	4µM*	6%	-19%	5%
CC(C)Cc1cc(C(=O)NCc2cccs2)no1	16%	-7%	13µM*	-6%	-6%	6%
CCNC(=O)COc1ccc(Br)cc1Cl	5%	0%	47%	1%	-1%	1%
O=C1c2cccc3c(O)ccc(c23)C(=O)N1Cc1ccco1	100µM*	56µM*	-13%	19%	28µM*	325%
CCCCCNC(=O)c1[nH]c(C(F)(F)F)nc1-c1ccccc1	6%	-4%	10%	1%	x	-18%
Cc1ccc(C)c(OCc2cc(C(=O)N3CCN(c4ccccc4)CC3)no2)c1	12%	-2%	7.1µM*	4%	-16%	-4%
O=C(CCN1CCN(c2ccccc2)CC1)N/N=C/c1ccc(O)c(O)c1O	5%	6%	4%	79µM*	-23%	1%
Fc1ccccc1CSc1nnc(-c2cccs2)o1	15%	4%	4µM*	2%	-10%	-2%
COc1ccc(OCc2nc3ccccc3n2Cc2ccc(C(C)(C)C)cc2)cc1	x	x	4.5µM*	x	-14%	x
O=C(Nc1ccc(F)cc1F)c1ccc2ncsc2c1	1%	-4%	5µM*	15%	-15%	2%
COc1ccc(-c2nn3c(-c4cc(-c5ccccc5)n[nH]4)nnc3s2)cc1	x	x	-19%	x	x	x
COc1ccc(C(=O)CC(=O)c2ccccc2O)cc1	17%	8%	u	0%	-19%	-6%
O=C(c1cc(-c2ccc(Cl)c(Cl)c2)on1)N1CCOCC1	-3%	2%	1.3µM*	1%	-25%	-1%
Oc1c(Br)cc(/C=N/Nc2ccc(Cl)nn2)cc1Br	-2%	-4%	-45%	25µM*	-26%	-7%
COc1ccccc1C(C(=O)c1ccccc1)c1ccc(O)cc1 (stereo not given)	1%	3%	x	-16%	x	56µM*
c1ccc(Oc2cc(-c3ccccc3)ncn2)cc1	11%	-1%	11µM*	0%	-19%	9%
C=CCNc1nc2cc(-c3ccc(C(=O)N4CCOCC4)cc3)sc2c(=O)n1C	7%	13%	-33%	-1%	x	-2%
O=C1CCCC2=C1C(c1ccc(Br)cc1)c1c([nH]c(=S)[nH]c1=O)N2 (stereo not given)	-2%	1%	15%	10%	-19%	11%
C(=C\c1ccccc1)/C=N/Nc1nc2ccccc2s1	17%	16%	7.9µM*	2%	u	5%
Clc1ccccc1-c1nc(-c2ccncc2)no1	0%	2%	1.8µM*!	10%	-8%	0%
O=C(Nc1ccc(N2CCCCC2)cc1)c1ccc(F)cc1	-9%	4%	u	10%	-5%	-4%
CC(=O)Nc1ccc(CN2C(=O)C(Cc3ccccc3)ON=C2c2cccc(F)c2)cc1 (stereo not given)	14%	0%	-2%	-18%	x	-3%
Cc1ccc(S(=O)(=O)NCc2ccccc2)cc1C(=O)N(C)Cc1ccccc1F	-1%	5%	-10%	-2%	-10%	-4%
SMILES	EPAC2 ag	EPAC1 ag	BRCA1 expr act	EPAC1 antagonist	USP1-UAF1 inh	EPAC2 antag
CC(C)C(=O)NNc1nc2ccccc2s1	7%	4%	8.9µM*	-1%	-10%	4%
O=C(Nc1cccc(OC(F)(F)F)c1)c1ccc(-c2cccnc2)c2ccoc12	-14%	-18%	u	-24%	x	-27%
Cc1cccc(-c2noc(C3CC(=O)N(c4ccc5c(c4)OCCO5)C3)n2)c1 (stereo not given)	x	x	x	x	-17%	x
CC(=O)c1ccc(NC(=O)c2cccc(S(=O)(=O)N3CCN(C)CC3)c2)cc1	9%	10%	11µM*	-4%	-7%	8%
O=c1cc(-c2ccccc2Cl)oc2cc(O)cc(O)c12	4%	14%	u	-9%	u	2%
Cc1ccc2oc(=O)c(/C=C(\O)c3ccco3)nc2c1	100µM*	10%	-19%	14%	u	214%
Nn1c(SCc2ccccc2)nc2ccccc21	5%	-4%	3.2µM*	7%	-16%	14%
CC(C)OC(=O)CSc1nc2cc3c(cc2cc1C#N)OCO3	-3%	-5%	4.5µM*	-13%	-7%	-16%
CCCCc1nc2cc(C(=O)N3CCC(O)CC3)ccc2o1	3%	-10%	3.5µM*	-4%	-7%	-10%
COc1ccc(NC(=O)c2cc3ccccc3o/c2=N\NS(=O)(=O)c2ccc(C)cc2)cc1	3%	-1%	5µM*	-2%	-20%	8%
Cc1nc(-c2ccc(C)c(S(=O)(=O)N3CCC(C(=O)NCc4ccc(Cl)cc4)CC3)c2)no1	x	x	x	x	-12%	x
O=C(COc1ccc2c(c1)OCO2)Nc1ccccc1C(F)(F)F	3%	-3%	10µM*	4%	-27%	-14%
Cc1ccc(O)c(C(=O)c2cc(C#N)c(=O)n(-c3c(C)n(C)n(-c4ccccc4)c3=O)c2)c1	9%	6%	-12%	2%	-10%	-6%
Nc1ccc2c(c1Br)Cc1ccccc1-2	10%	0%	75%	-24%	-11%	-7%
COc1ccc(NC(=O)C/C(C)=N/NC(=O)c2cccs2)c([N+](=O)[O-])c1	3%	0%	14%	u	2%	-10%
COc1cc2c(cc1OC)CN(c1ccc(-c3ccccc3OC)nn1)CC2	3%	6%	-57%	-3%	-8%	-10%
O=S(=O)(NCCSc1ccccc1)c1ccc(F)cc1	10%	4%	-11%	-27%	-3%	-6%
